In the library only some 0.9% were active in any assay of this set; here they are far more common.
GPT2 inhibitor – blocks human glutamate pyruvate transaminase 2; actives 0.25% (n = 100,000); Recombinant GPT2, coupled pyruvate oxidase/HRP Amplex Red fluorescence; Q8TD30; AID 1671188; Potency, µM (titrated, usually from 57.7 µM), for inactives: at the top dose activity change, negative = inhibition, hits mostly inhibitors; note: potency is the fitted concentration of half-maximal effect; nearly all actives have a fitted effect of over 60% in size
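Fluorescence read-out: pyruvate from GPT2 turnover coupled to pyruvate oxidase, HRP and Amplex Red (0.2mM ThPP, 0.2U/mL PO and HRP, 50uM Amplex final). Substrates 250uM a-KG, 2mM L-alanine; enzyme 10ng/uL; 30 min RT.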
IP6K1 inh – blocks human inositol hexakisphosphate kinase 1 | IP6K1 kinase, ADP-Glo luminescence, 2 h; hits give low values | activity change, % (series mostly up to about 58 µM) | actives 0.81% (n = 140,000) | AID 1645851; in the data active = activity change below about -25%
Target sequence (Q92551 whole entry, looked up): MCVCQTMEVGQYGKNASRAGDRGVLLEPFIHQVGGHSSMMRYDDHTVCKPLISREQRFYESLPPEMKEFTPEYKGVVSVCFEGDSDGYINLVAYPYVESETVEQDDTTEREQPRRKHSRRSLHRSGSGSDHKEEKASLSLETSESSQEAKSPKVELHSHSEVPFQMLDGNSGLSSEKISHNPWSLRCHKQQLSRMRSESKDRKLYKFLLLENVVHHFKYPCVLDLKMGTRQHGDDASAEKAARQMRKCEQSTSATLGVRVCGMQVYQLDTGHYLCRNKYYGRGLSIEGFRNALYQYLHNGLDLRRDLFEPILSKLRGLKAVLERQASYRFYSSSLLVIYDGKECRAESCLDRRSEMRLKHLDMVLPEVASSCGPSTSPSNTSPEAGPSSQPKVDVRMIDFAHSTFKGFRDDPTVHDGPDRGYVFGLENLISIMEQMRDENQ
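ADP-Glo luminescence measures ADP made by human IP6K1 during a 2 h RT reaction with ATP/IP6 (mix at 1.3 mM/130 uM); top library doses 57.5 and 19.1 uM final.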
SNCA expr inh – SNCA gene expression inhibition; Potency, µM (titrated, usually from 57.2 µM), inactives show top-dose activity change, negative = inhibition, most hits filed as inhibitors; AID 1671194; actives 0.17% (n = 140,000); HEK-293 SNCA-luciferase knock-in, luminescence, 24 h;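 note: potency is the fitted concentration of half-maximal effect; plate controls were DMSO cells for no effect and cell-free wells for full effect; nearly all actives have a fitted effect of over 45% in size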
HEK293 viab – cell viability loss counter-screen | Potency, µM (top dose mostly 57.1 µM), inactives show at the highest dose activity change, negative = cytotoxicity, hits mostly cytotoxic | AID 1671193 | actives 0.12% (n = 150,000) | HEK-293-SNCA-luc viability, GF-AFC fluorescence, 24 h;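 note: potency is the fitted concentration of half-maximal effect; 0% = DMSO-treated cells and -100% = medium-only wells without cells; nearly all actives have a fitted effect of over 30% in size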
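HEK-293-SNCA-luc cells (1500/well) plated 24 h, then exposed 24 h to a dilution series; GF-AFC added 30 min at 37C, fluorescence 405/540 nm; normalised to medium-only and DMSO wells, Hill fit.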
IP6K1 conf – human IP6K1 inhibition, confirmatory; shares compounds with IP6K1 inh; recombinant IP6K1 kinase, ADP-Glo luminescence, 2 h; Potency, µM (titrated, usually from 49 µM), inactives show top-dose activity change, negative = inhibition, usual class: inhibitors; actives 13% (n = 1,200); AID 1645852; note: potency is the fitted concentration of half-maximal effect; nearly all actives have a fitted effect of over 65% in size
* = called active by the depositor; [ ] = dose if it differs, or a comment. Unless noted, calls come from the whole dose curve; as a rule, active = well fitted curve in the direction sought with a large enough effect; inconclusive = small, poorly fitted or top-dose-only effect, or another doubt; inactive = no such curve, though single readings can be large; an effect the other way counts as inactive or inconclusive. Unless noted, % is set by controls: 0 for no effect and ±100 for the full control effect.

Results for Cc1nn2c(c1-c1ccnn1C(C)C)N(Cc1ccc(C(=O)O)s1)CCC2 ?
GPT2 inhibitor: -15%[88.5 µM]; IP6K1 inh: 1; SNCA expr inh: inconclusive; HEK293 viab: inconclusive

Results for Cc1c(CNC(=O)c2ccc(C3CCNC3)cc2)oc2ccccc12 (centres undefined) ?
GPT2 inhibitor: inactive; IP6K1 inh: 20; SNCA expr inh: 2%; HEK293 viab: -18%

How did Cc1ccc(CNc2nc(-c3ccccc3C(F)(F)F)nc3ccccc23)s1 do in these assays?
IP6K1 conf: -7%

What do the screens show for `Cc1ccc(-c2noc(-c3nc(-c4ccncc4)no3)n2)cc1`?
GPT2 inhibitor: inactive; IP6K1 inh: 0; SNCA expr inh: 43%; HEK293 viab: 2%

Results for CCOCCNC(=O)c1nc2cccnc2n(CCc2ccccc2)c1=O ?
GPT2 inhibitor: inactive; IP6K1 inh: 11; SNCA expr inh: -8%; HEK293 viab: 7%

Results for COc1ccc(NC(=O)c2[nH]nc3c2CSc2ccccc2-3)c(OC)c1 ?
IP6K1 inh: -44*; SNCA expr inh: 7%; HEK293 viab: 8%; IP6K1 conf: -6%

What do the screens show for `CCOC(=O)c1cc(-c2ccc(OC)cc2)n(CCC(=O)Nc2nc3ccc(OCC)cc3s2)c1C`?
IP6K1 inh: -4; SNCA expr inh: -12%; HEK293 viab: 12%

What do the screens show for `O=C(CS)Nc1ccccc1`?
GPT2 inhibitor: -7%; IP6K1 inh: -27*; SNCA expr inh: 32%[25.6 µM]; HEK293 viab: inconclusive; IP6K1 conf: inconclusive

How did O=C1CN([S+](=O)([O-])c2ccccc2)CC(O)CN1Cc1ccc(Cl)cc1 (centres undefined) do in these assays?
IP6K1 inh: 1

How did CCCCc1nn(CC(=O)NC[C@H]2CCc3ccccc3O2)c(=O)n1CC do in these assays?
GPT2 inhibitor: -17%; IP6K1 inh: 12; SNCA expr inh: -5%; HEK293 viab: 1%

Results for NC(=O)c1ccc(I)c([N+](=O)[O-])c1 ?
GPT2 inhibitor: 5%; SNCA expr inh: -11%; HEK293 viab: 3%

Results for CNC(=O)c1cccc(-c2cnc3[nH]cc(CC(=O)N(C)c4ccccc4)c3c2)c1 ?
GPT2 inhibitor: 2%[88.5 µM]; IP6K1 inh: -29*; SNCA expr inh: -1%[87.6 µM]; HEK293 viab: inconclusive; IP6K1 conf: inconclusive

Results for COc1ccccc1-c1cnc(Nc2ccc3c(c2)OCCO3)c2c1CCO2 ?
GPT2 inhibitor: -22%[88.5 µM]; IP6K1 inh: -26*; SNCA expr inh: 128%[87.6 µM]; HEK293 viab: -13%[87.6 µM]; IP6K1 conf: -17%

How did C=CCOc1c(OC)ccc2c1CN(CC)C(=O)CCN2C[C@@H](O)COCc1ccccc1 do in these assays?
IP6K1 inh: -1

What do the screens show for `Cc1ccc(-n2c(C3CCN(C(=O)c4c(F)cccc4Cl)CC3)n[nH]c2=O)cc1`?
GPT2 inhibitor: inactive; IP6K1 inh: -13; SNCA expr inh: -19%; HEK293 viab: -2%

Results for CN(c1cc(=O)c2ccnc(Nc3ccc(F)c(Cl)c3)c2o1)C1CCOCC1 ?
GPT2 inhibitor: inactive; IP6K1 inh: -25*; SNCA expr inh: 0%[87.6 µM]; HEK293 viab: -7%[87.6 µM]; IP6K1 conf: 20%

What do the screens show for `COC(=O)c1ccccc1NC(=O)c1sc2nc(C)cc(C)c2c1NC(=O)c1ccccc1OC`?
IP6K1 inh: -30*; SNCA expr inh: -21%; HEK293 viab: 8%; IP6K1 conf: 8%

What do the screens show for `NC(=O)Cc1c[nH]c2ncc(-c3ccccc3C(F)(F)F)cc12`?
GPT2 inhibitor: -17%[88.5 µM]; IP6K1 inh: -34*; SNCA expr inh: -11%[87.6 µM]; HEK293 viab: -10%[87.6 µM]; IP6K1 conf: inconclusive

From PubChem
